Assay outcomes from PubChem.
Tb PYK inh: qHTS of Trypanosoma Brucei Inhibitors | TbPYK enzyme, Kinase-Glo Plus ATP luminescence, 45 min | pyruvate kinase (Trypanosoma brucei), Q57TT1 | 410,000 tested, 0.12% active | Potency, µM (doses to about 76.8 µM), most hits filed as inhibitors; further: nearly all actives have a fitted effect of over 50% in size
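Glycolytic pyruvate kinase of T. brucei was incubated with substrate, test compound and 130 uM ADP for 45 minutes at room temperature. Luminescent Kinase-Glo Plus signal was measured after 10 minutes.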
NS1 inh: qHTS Assay for Inhibitors of Influenza NS1 Protein Function; Potency, µM (top dose mostly 46.1 µM); 270,000 tested, 0.4% active; calls by dose curve; further: actives are rising curves; nearly all actives have a fitted effect of over 50% in size
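In this qHTS, NS1 from influenza A is expressed in budding yeast, where it slows growth. Cells are switched from glucose to 2% galactose medium (pH 6.0, -URA), treated with compound, and growth recovery is read at OD600.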
Sm TGR inh: qHTS Assay for the Inhibitors of Schistosoma Mansoni Peroxiredoxins | Potency, µM (titrated, usually from 114 µM), most hits filed as inhibitors | AID 485364, 2010 | purified TGR, DTNB reduction, TNB absorbance 405 nm | Schistosoma mansoni thioredoxin glutathione reductase (TGR), Q962Y6 | 360,000 tested, 3% active; further: nearly all actives have a fitted effect of over 60% in size
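TGR 20 nM + NADPH 100 uM (dispensed conc.), cpd preinc 15 min RT; start with NADPH (500 uM addition) then DTNB (15 mM addition). Kinetic TNB absorbance, 405 nm filter. Four-parameter Hill fit across titration.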
LmPK inhibitor: qHTS Assay for Inhibitors of Leishmania Mexicana Pyruvate Kinase (LmPK). Q27686. purified LmPK, Kinase-Glo ATP luminescence, 1 h. Potency, µM (doses to about 57.5 µM), most hits filed as inhibitors. 290,000 tested, 0.37% active. AID 1721, 2009
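Purified LmPK (0.1 nM) with 0.5 mM PEP and 0.1 mM ADP in imidazole buffer pH 7.2 with MgCl2/KCl, 1 h at room temperature. ATP formed was read by luciferase luminescence and normalized to no-enzyme and uninhibited controls.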
FBPA Giardia inh: qHTS Assay for Inhibitors of Fructose-1,6-bisphosphate Aldolase from Giardia Lamblia; Potency, µM (top dose mostly 59.6 µM), usual class: inhibitors; 290,000 tested, 0.71% active; A8B2U2; purified Giardia FBPA; further: nearly all actives have a fitted effect of over 55% in size
Target sequence (A8B2U2 whole entry, looked up): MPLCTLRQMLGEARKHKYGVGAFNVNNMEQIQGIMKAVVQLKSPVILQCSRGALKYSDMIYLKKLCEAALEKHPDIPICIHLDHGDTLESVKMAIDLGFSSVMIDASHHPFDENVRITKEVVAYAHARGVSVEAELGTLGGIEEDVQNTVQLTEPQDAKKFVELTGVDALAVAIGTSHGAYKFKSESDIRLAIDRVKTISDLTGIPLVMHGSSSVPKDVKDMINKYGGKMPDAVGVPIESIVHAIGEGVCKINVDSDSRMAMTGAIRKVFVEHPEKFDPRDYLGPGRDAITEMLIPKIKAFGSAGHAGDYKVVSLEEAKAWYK
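Giardia FBPA (40 nM reagent) was preincubated 10 min at RT with compound (up to 57.5 uM final), then substrate plus GAPDH/TPI/NAD/arsenate coupling system with diaphorase/resazurin was added; resorufin fluorescence (525/598 nm) was read after 20 min.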
RE007 growth inh: qHTS Assay for Inhibitors of the HIV-1 protein Vpr; S. pombe RE007 Vpr strain, BacTiter-Glo ATP luminescence, 24 h; Potency, µM (series often up to 92.2 µM), most hits filed as inhibitors; 360,000 tested, 0.21% active; AID 651644, 2012; active means well fitted falling curve with a large enough effect; inconclusive means small, poorly fitted or top-dose-only effect; inactive means no such curve, though single readings can be large or run the other way; further: nearly all actives have a fitted effect of over 50% in size
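Fission yeast RE007 carrying one integrated HIV-1 vpr copy, seeded at OD 0.01 in PMG+AL medium with 23 nL pinned compound. Grown 24 h at 30 degrees; viability read by BacTiter-Glo luminescence after 5 min.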
Each line names hits and unclear results; the compound was inactive in the other large screens. This is a sample that favours compounds with a hit; in the whole collection about 3.5% have one here. Unless noted, the call rests on the fitted dose curve; in most records, active means well fitted curve in the direction sought with a large enough effect; inconclusive means small, poorly fitted or top-dose-only effect, or another doubt; inactive means no such curve, though single readings can be large; an effect the other way counts as inactive or inconclusive.

COc1cc(C(=O)NNC(=O)/C=C/c2ccco2)cc(OC)c1OC	none (no result: NS1 inh, Sm TGR inh, LmPK inhibitor, FBPA Giardia inh)
O=C(CCSc1ccccn1)c1ccccc1	RE007 growth inh 25.1µM (no result: NS1 inh)
COc1c2c(c3c(c1CCC(=O)O)OC(C)(C)C=C3)OC(C)(C)C=C2	none (no result: Tb PYK inh, Sm TGR inh, LmPK inhibitor, FBPA Giardia inh, RE007 growth inh)
Cc1cc(NC(=O)CSc2nc(Cc3ccccc3)c(C)[nH]2)no1	Sm TGR inh 35.5µM
O=c1[nH]c2cc3c(cc2cc1CN(Cc1cccnc1)Cc1nnnn1Cc1ccco1)OCCO3	Sm TGR inh 14µM, FBPA Giardia inh inconclusive
CSc1oc(-c2ccco2)nc1S(=O)(=O)c1ccccc1	Sm TGR inh 35µM
Cc1ccc(S(=O)(=O)c2nc(-c3ccco3)oc2N2CCC(C)CC2)cc1	Sm TGR inh 39.8µM (no result: FBPA Giardia inh)
CCCCS(=O)(=O)N1CCc2nc(-c3ccc(OC)cc3C)c3c(c2C1)CO[C@@H](c1ccccc1)C3	none (no result: Tb PYK inh, NS1 inh, Sm TGR inh, RE007 growth inh)
Cn1c(=O)c2c(nc(CN3CCC(Cc4ccccc4)CC3)n2CCN2CCOCC2)n(C)c1=O	none
c1ccc2c(-c3cnn4cc(-c5ccc(N6CCNCC6)cc5)cnc34)ccnc2c1	none (no result: NS1 inh, Sm TGR inh, LmPK inhibitor, FBPA Giardia inh, RE007 growth inh)
O=C(NC(=S)Nc1ccc(S(=O)(=O)Nc2nccs2)cc1)c1ccccc1	Sm TGR inh 35µM
O=C(c1ccco1)N(CCC(c1ccccc1)c1ccco1)Cc1ccccc1 (stereo not given)	Sm TGR inh 50µM
Cc1ccc(S(=O)(=O)c2nc(-c3ccccc3F)oc2N2CCCCC2)cc1	Sm TGR inh 44.7µM (no result: NS1 inh, LmPK inhibitor, FBPA Giardia inh, RE007 growth inh)
COc1ccc(C(NC(=O)/C=C\c2ccco2)c2ccc(OC)c(OC)c2)cc1 (stereo not given)	Tb PYK inh inconclusive, Sm TGR inh 13µM
COc1ccc(C(=O)CSc2nnc(-c3cccnc3)n2Cc2ccco2)cc1	Sm TGR inh 56µM
O=C1C=C(NCc2ccccc2)c2ccccc2C1=O	Sm TGR inh 28.2µM, FBPA Giardia inh 1.26µM, RE007 growth inh inconclusive
CCOC(=O)c1cnc(-c2ccccc2)nc1Oc1ccc(Cl)cc1	none
CCOc1ccc(-c2c(C)nn3c(C)c(C(=O)NC(C)c4ccccc4)cnc23)cc1OCC (stereo not given)	none (no result: NS1 inh, LmPK inhibitor, FBPA Giardia inh, RE007 growth inh)
O=S(=O)(Nc1ccc(-c2ccc(N3CCCCCC3)nn2)cc1)c1ccc(C(F)(F)F)cc1	none (no result: NS1 inh, LmPK inhibitor, FBPA Giardia inh, RE007 growth inh)
CN(C)c1ccc(CNC(=O)c2ccc3nc(CCc4ccccc4)oc3c2)cc1	none (no result: NS1 inh, LmPK inhibitor, FBPA Giardia inh, RE007 growth inh)
Cc1cccc(-c2cc(C(=O)O)c3c(-c4ccc(F)cc4)[nH]nc3n2)c1	none (no result: NS1 inh, LmPK inhibitor, FBPA Giardia inh, RE007 growth inh)
CCn1cc(C(=O)NCCc2ccc(C)cc2)c(=O)c2cc(S(=O)(=O)N3CCCCC3)ccc21	none (no result: NS1 inh, LmPK inhibitor, FBPA Giardia inh, RE007 growth inh)
CCCc1nc2sc3ccccc3c(=O)c2c(=O)n1Cc1ccccc1	none (no result: NS1 inh, Sm TGR inh, LmPK inhibitor, FBPA Giardia inh)
CCOC(=O)CNC(=O)c1sc(NC(=O)c2ccccc2F)nc1C	LmPK inhibitor 13µM
Clc1cccc(-c2nnc(-c3ccccc3)o2)c1	LmPK inhibitor 25µM, RE007 growth inh 20µM
Clc1ccc(C2Nc3cccc4cccc(c34)N2)cc1	Sm TGR inh 16µM, FBPA Giardia inh inconclusive
COc1cccc(-c2nc(S(=O)(=O)c3ccc(C)cc3)c(N3CCCCCC3)o2)c1	none (no result: NS1 inh, LmPK inhibitor, FBPA Giardia inh, RE007 growth inh)
COC(=O)C1=C(C)N(Cc2ccccc2)C(=S)N[C@H]1CCc1ccccc1	none (no result: Tb PYK inh, RE007 growth inh)
c1ccc(-c2nn3c(-c4ccco4)nnc3s2)nc1	Sm TGR inh 25.1µM
COC(=O)C1=C(C)NC(=O)NC1c1ccc(-c2ccc(Cl)cc2)o1 (stereo not given)	Sm TGR inh 14µM
Fc1ccccc1CSc1ccc(-c2ccco2)nn1	Sm TGR inh 32µM (no result: NS1 inh)
COC(=O)C1=C(C)NC(=S)NC1c1ccc(N(CCCl)CCCl)cc1Cl (stereo not given)	none (no result: NS1 inh, Sm TGR inh, LmPK inhibitor, FBPA Giardia inh)
Cc1cc(NC(=O)CSc2nc3ccccc3[nH]2)no1	none
CSc1ccc(CCNC(=O)c2sc3ncccc3c2-n2cccc2)cc1	none (no result: NS1 inh, LmPK inhibitor, FBPA Giardia inh, RE007 growth inh)
